Potency and outcome data for 26 compounds are collected here from PubChem BioAssay (Tox21).

The nature of experiment [1]: qHTS assay to identify small molecule agonists of the vitamin D receptor (VDR) signaling pathway - cell viability counter screen (AID 743224; active = well fitted curve in the direction sought with a large enough effect in the repeat runs; an effect the other way counts as inactive or inconclusive; also: series mostly up to about 63 µM; nearly all actives have a fitted effect of over 50% in size). The gist of the method:
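Luminescence from CellTiter-Glo, read after 30 min at room temperature, reports viability of VDR-bla cells treated with compounds for 16 h at 37C in the wells used for the beta-lactamase FRET read.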

Experiment [2] is described as follows: qHTS assay to identify small molecule antagonists of the vitamin D receptor (VDR) signaling pathway - cell viability counter screen (AID 743225; active = well fitted curve in the direction sought with a large enough effect in the repeat runs; an effect the other way counts as inactive or inconclusive; also: nearly all actives have a fitted effect of over 50% in size). The gist of the method: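 Parallel cytotoxicity test: VDR-UAS-bla HEK 293T, 3 nM (final) 1-alpha,25-dihydroxyvitamin D3 with test compound, 16 h, 37C. Endpoint is CellTiter-Glo luminescence in the same wells.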
Experiment [3] is described as follows: qHTS assay to identify small molecule agonists of the NFkB signaling pathway - cell viability counter screen (AID 1159515). Also: series mostly up to about 61 µM; nearly all actives have a fitted effect of over 55% in size. In outline: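 Luminescence from CellTiter-Glo (30 min, room temperature) gives viability, measured in the same wells as the beta-lactamase reporter read. Cells were NFkB-bla ME-180, 2,000 per well, treated 5 hr with compounds.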
A general note: Quantitative high-throughput screening tests each substance at several concentrations.

Experiment [4] is described as follows: qHTS assay to identify small molecule agonists of the endoplasmic reticulum stress response signaling pathway (AID 1159516; active = well fitted activation curve with a large enough effect in the signal ratio in the repeat runs, not every such curve was filed as active; the % refers to the signal ratio). The gist of the method: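 Read-out is beta-lactamase cleavage of a FRET substrate (405 nm excitation; 460 and 530 nm emissions) in ESRE-bla HeLa cells after a 5 hr compound exposure at 37 C. Substrate incubation ran 2 hr at room temperature.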

Experiment [5] in a line: qHTS assay to identify small molecule agonists of the endoplasmic reticulum stress response signaling pathway - cell viability counter screen (AID 1159517).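 Also: HeLa cells carrying an ER stress response element beta-lactamase reporter; series mostly up to about 61 µM; nearly all actives have a fitted effect of over 50% in size.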 The gist of the method: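 Counter-screen wells were identical to the reporter wells. Cells were plated at 1,500 per well and dosed for 5 hr, then read for luminescence 30 min after CellTiter-Glo addition.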
The nature of experiment [6]: qHTS assay to identify small molecule antagonists of the retinoid-related orphan receptor gamma (ROR-gamma) signaling pathway - cell viability counter screen (AID 1159520; active = well fitted curve in the direction sought with a large enough effect in the repeat runs; an effect the other way counts as inactive or inconclusive; also: nearly all actives have a fitted effect of over 50% in size). In outline: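 Tet-on ROR gamma CHO cells were given compounds for 2 hr, then doxycycline hyclate at 1 uM final, and incubated 16 hr at 37 C. Viability was measured as ATP content by CellTiter-Glo luminescence.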

The target of experiment [7] is Nuclear receptor ROR-gamma (Homo sapiens) (UniProt P51449). Nature of the experiment: qHTS assay to identify small molecule antagonists of the retinoid-related orphan receptor gamma (ROR-gamma) signaling pathway (AID 1159521; active = well fitted curve in the direction sought with a large enough effect in the repeat runs; an effect the other way counts as inactive or inconclusive; also: nearly all actives have a fitted effect of over 50% in size; also: potency is read from the fitted curve at half-maximal effect). In outline:
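Decreased RORE-driven luciferase luminescence indicates antagonism. Tet-on RORγ CHO cells received compound, then 1 uM final doxycycline 2 h later; signal read after 16 h incubation.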

Experiment [8] is described as follows: qHTS assay to identify small molecule agonists of the AP-1 signaling pathway - cell viability counter screen (AID 1159525). Also: nearly all actives have a fitted effect of over 55% in size. In outline: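 AP-1-bla ME-180 cells in Opti-MEM with 0.5% dialyzed FBS, compound exposure 5 h at 37 C in 15-point titration. Viability read in the same wells as ATP content by CellTiter-Glo luminescence, normalised to tetra-n-octylammonium bromide and DMSO controls.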

The nature of experiment [9]: qHTS assay to identify small molecule agonists of the AP-1 signaling pathway (AID 1159526).
Experiment [10] addresses Retinoic acid receptor RXR-alpha (Homo sapiens) (UniProt P19793). Nature of the experiment: qHTS assay to identify small molecule agonists of the RXR signaling pathway (AID 1159527). Also: nearly all actives have a fitted effect of over 35% in size. The gist of the method: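 16 hr incubation of compound-treated RXR-alpha-UAS-bla HEK 293T cells (2% charcoal-stripped FBS, 37 C) preceded a 2 hr room-temperature LiveBLAzer FRET substrate step and blue/green fluorescence measurement.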

Values joined by “and” are separate entries in the source; they are usually repeats but may differ in a detail not shown here. Equal values may be shown once. Records with an inconclusive call do not appear. Active and inactive are the calls of the source. Unless noted, calls follow the shape of the full dose curve.

Chain of Retinoic acid receptor RXR-alpha (Homo sapiens) (P19793 whole entry, looked up): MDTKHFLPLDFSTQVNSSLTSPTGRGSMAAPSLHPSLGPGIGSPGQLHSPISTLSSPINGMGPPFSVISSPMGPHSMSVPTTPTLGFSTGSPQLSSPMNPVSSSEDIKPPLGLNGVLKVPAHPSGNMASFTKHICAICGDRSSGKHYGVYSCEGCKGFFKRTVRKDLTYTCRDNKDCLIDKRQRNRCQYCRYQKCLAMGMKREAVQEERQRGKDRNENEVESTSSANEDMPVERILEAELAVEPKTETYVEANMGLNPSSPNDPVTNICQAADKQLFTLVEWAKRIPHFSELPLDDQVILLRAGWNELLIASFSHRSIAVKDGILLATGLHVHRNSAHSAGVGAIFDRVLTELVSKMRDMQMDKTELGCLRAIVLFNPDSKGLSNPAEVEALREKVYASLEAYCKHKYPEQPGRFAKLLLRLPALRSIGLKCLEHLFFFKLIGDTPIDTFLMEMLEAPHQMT

`C[Si](C)(C)N[Si](C)(C)C`: the Potency result in experiment [1], in experiment [2], in [3], in [4], in [5] and in experiment [6] was “inactive” each time. Moreover, the Potency entry in experiment [7], in experiment [8] and in [10] was “inactive” each time. Moreover, the compound was called inactive in experiment [9].

In the case of `Cc1nnc(NS(=O)(=O)c2ccc(N)cc2)s1`, the Potency entry in [1], in [2], in experiment [3], in [4], in [5] and in experiment [6] was “inactive” each time. For the same compound, the Potency result in [7], in experiment [8] and in experiment [10] was “inactive” throughout. Besides, in [9], the result was inactive.

In the case of `NC(=O)c1ncn([C@@H]2O[C@H](CO)[C@@H](O)[C@H]2O)n1`, the Potency entry in [3], in experiment [4], in [5], in experiment [6], in [8] and in experiment [10] was “inactive” in each case. The Potency in experiment [7] was 4.56 µM (active) and 3.76 µM (active). In experiment [9], the result was inactive.

Turning to `NC(N)=S`, the Potency entry in [1], in [2], in experiment [3], in experiment [4], in experiment [5] and in [6] was “inactive” in each case. For the same compound, the Potency result in experiment [7], in experiment [8] and in [10] was “inactive” in each case. In addition, the outcome in [9] was inactive.

Take `O=C(Cl)c1ccc(C(=O)Cl)cc1`: the Potency result in [1], in experiment [2], in experiment [3], in experiment [4], in [5] and in experiment [6] was “inactive” throughout. Further, the Potency entry in [7], in experiment [8] and in experiment [10] was “inactive” in each case. Besides, the compound was classed as inactive in experiment [9].

As for `CN=C(NC#N)NCCSCc1nc[nH]c1C`, the Potency entry in experiment [1], in [2], in experiment [3], in experiment [4], in experiment [5] and in experiment [6] was “inactive” throughout. For the same compound, the Potency entry in [7], in experiment [8] and in experiment [10] was “inactive” each time. Also, in experiment [9], the result was inactive.

`CC(=O)CC(=O)N(C)C`: the Potency result in experiment [1], in experiment [2], in [3], in experiment [4], in experiment [5] and in experiment [6] was “inactive” in each case. Moreover, the Potency result in experiment [7], in [8] and in experiment [10] was “inactive” each time. Further, in [9], the outcome was inactive.

On to `NCCNCCNCCN`, for which the Potency result in [1], in [2], in experiment [3], in experiment [4], in [5] and in experiment [6] was “inactive” throughout. Moreover, the Potency entry in experiment [7], in [8] and in experiment [10] was “inactive” throughout. For the same compound, the compound was called inactive in experiment [9].

`COC(=O)/C=C\C(=O)OC`: the Potency entry in experiment [1], in experiment [2], in experiment [3], in experiment [4], in experiment [5] and in experiment [6] was “inactive” in each case. Besides, the Potency entry in [7], in [8] and in experiment [10] was “inactive” each time. The result in experiment [9] was inactive.

As for `OC1CCCCC1`, the Potency entry in experiment [1], in [2], in [3], in [4], in experiment [5] and in experiment [6] was “inactive” in each case. Also, the Potency entry in experiment [7], in experiment [8] and in [10] was “inactive” each time. Besides, the compound was classed as inactive in experiment [9].

On to `COC(=O)OC`, for which the Potency result in experiment [1], in [2], in experiment [3], in [4], in experiment [5] and in [6] was “inactive” throughout. The Potency result in experiment [7], in [8] and in [10] was “inactive” in each case. Also, in experiment [9], the compound was classed as inactive.

As for `Oc1ccc(Cc2ccccc2O)cc1`, the Potency result in experiment [1], in experiment [2], in experiment [3], in experiment [4], in [5] and in experiment [6] was “inactive” in each case. In addition, the Potency result in [7], in [8] and in [10] was “inactive” in each case. Besides, the call in experiment [9] was inactive.

Take `Cc1ncc(CO)c(CO)c1O`: the Potency entry in [1], in experiment [2], in [3], in [4], in experiment [5] and in [6] was “inactive” throughout. Moreover, the Potency result in experiment [7], in experiment [8] and in [10] was “inactive” throughout. For the same compound, the outcome in [9] was inactive.

Take `O=Cc1ccc(CO)o1`: the Potency result in [1], in experiment [2], in experiment [3], in [4], in [5] and in experiment [6] was “inactive” each time. In addition, the Potency result in [7], in experiment [8] and in experiment [10] was “inactive” throughout. In experiment [9], the compound was classed as inactive.

`CN1CCCC1=O`: the Potency entry in experiment [1], in [2], in [3], in experiment [4], in [5] and in experiment [6] was “inactive” throughout. Moreover, the Potency result in experiment [7], in experiment [8] and in [10] was “inactive” in each case. Further, the compound was called inactive in [9].

As for `CC(=O)Nc1ccc(CC(=O)O)cc1`, the Potency result in [1], in experiment [2], in [3], in [4], in [5] and in experiment [6] was “inactive” throughout. The Potency result in [7], in experiment [8] and in experiment [10] was “inactive” each time. In [9], the compound was called inactive.

`CC/C=C(\C(=O)N[C@@H]1C(=O)N2C(C(=O)OCOC(=O)C(C)(C)C)=C(COC(N)=O)CS[C@H]12)c1csc(N)n1`: the Potency result in experiment [1], in experiment [2], in experiment [3], in experiment [4], in experiment [5] and in [6] was “inactive” throughout. Also, the Potency entry in experiment [7], in experiment [8] and in experiment [10] was “inactive” in each case. In experiment [9], the call was inactive.

`C=C(CC(=O)O)C(=O)O`: the Potency result in [1], in experiment [2], in [3], in experiment [4], in experiment [5] and in experiment [6] was “inactive” in each case. In addition, the Potency result in experiment [7], in experiment [8] and in experiment [10] was “inactive” in each case. Also, the call in [9] was inactive.

As for `N#CCC(=O)O`, the Potency result in experiment [1], in experiment [2], in [3], in experiment [4], in experiment [5] and in experiment [6] was “inactive” each time. Further, the Potency result in [7], in [8] and in [10] was “inactive” in each case. In addition, the call in experiment [9] was inactive.

Take `O=C1OC(=O)c2c(Cl)c(Cl)c(Cl)c(Cl)c21`: the Potency result in experiment [1], in [2], in [3], in experiment [4], in experiment [5] and in experiment [6] was “inactive” throughout. Besides, the Potency entry in experiment [7], in experiment [8] and in experiment [10] was “inactive” each time. The outcome in [9] was inactive.

For `CCCCCCCCCCCCCC(=O)O`, the Potency entry in experiment [1], in [2], in experiment [3], in experiment [4], in experiment [5] and in experiment [6] was “inactive” each time. The Potency entry in experiment [7], in experiment [8] and in [10] was “inactive” each time. Also, in experiment [9], the outcome was inactive.

As to `CCn1cc(C(=O)O)c(=O)c2cc3c(cc21)OCO3`, the Potency entry in experiment [1], in experiment [2], in [3], in experiment [4], in experiment [5] and in experiment [6] was “inactive” in each case. The Potency entry in experiment [7], in experiment [8] and in [10] was “inactive” throughout. Moreover, in [9], the outcome was inactive.

Turning to `CC(C)=CCC/C(C)=C/C=O`, the Potency result in experiment [1], in experiment [2], in experiment [3], in experiment [4], in [5] and in experiment [6] was “inactive” each time. Moreover, the Potency result in experiment [7], in experiment [8] and in experiment [10] was “inactive” each time. In addition, in [9], the outcome was inactive.

As for `CC(=O)OCCC(C)C`, the Potency result in [1], in experiment [2], in experiment [3], in [4], in [5] and in experiment [6] was “inactive” each time. Besides, the Potency result in [7], in [8] and in experiment [10] was “inactive” each time. In addition, the result in experiment [9] was inactive.

For `O=C(NCC1CCCCN1)c1cc(OCC(F)(F)F)ccc1OCC(F)(F)F` (stereo not drawn), the Potency entry in experiment [1], in experiment [2], in experiment [3], in experiment [4], in experiment [5] and in [6] was “inactive” throughout. Also, the Potency entry in [7], in [8] and in [10] was “inactive” in each case. Besides, the call in experiment [9] was inactive.

Regarding `COc1c2ccoc2cc2oc(=O)ccc12`, the Potency entry in [1], in experiment [2], in [3], in experiment [4], in experiment [5] and in experiment [6] was “inactive” each time. Further, the Potency entry in experiment [7], in [8] and in experiment [10] was “inactive” throughout. Moreover, the call in experiment [9] was inactive.
